# Assay outcomes from PubChem BioAssay.
# The list is not random: actives were taken first. Their share in the collection is about 0.9%.
# gsp antagonist – qHTS for Antagonists of gsp, the Etiologic Mutation Responsible for Fibrous Dysplasia/McCune-Albright Syndrome: qHTS; gsp-mutant cells, cAMP HTRF, 30 min; Potency, µM (highest dose often 76.9 µM), for the others: at the top dose activity change, negative = inhibition, most hits filed as inhibitors; 340,000 compounds, 0.4% hits; AID 624288, 2012; calls by dose curve; cell line not stated here;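 further: intracellular cAMP measured with PDE inhibitor Ro 20-1724 present during compound exposure; potency means the concentration at half of the fitted maximal effect; on the % scale 0 is the no-effect control and ±100 the full control effect; nearly all actives have a fitted effect of over 65% in size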
#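 HTRF cAMP measurement after 30 min RT detection following 30 min, 37C compound treatment alongside […] (added as 300 uM solution) in G418-selected cells seeded at 2000/well and grown 16–24 h.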
# gsp agonist – qHTS for Agonist of gsp, the Etiologic Mutation Responsible for Fibrous Dysplasia/McCune-Albright Syndrome: qHTS. Potency, µM (top dose mostly 76.9 µM), for the others: top-dose activation (cAMP increase), actives largely listed as activators. AID 624287, 2012. gsp mutant cells, cAMP HTRF, 30 min. 340,000 compounds, 0.13% hits; active means well fitted activation curve with a large enough effect; inconclusive means small, poorly fitted or top-dose-only effect, or another doubt; inactive means no such curve, though single readings can be large or run the other way; cell line not stated here;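 further: phosphodiesterase inhibitor Ro 20-1724 added with compounds to block cAMP breakdown; potency means the concentration at half of the fitted maximal effect; nearly all actives have a fitted effect of over 60% in size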
#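 Cells in DMEM/10% FBS with G418 were pretreated with compounds in DMSO plus […] (300 uM stock) for 30 min at 37C. cAMP was measured by HTRF (cAMP-d2 plus anti-cAMP antibody-K) after 30 min at room temperature.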
# RXFP1 agonist – qHTS Assay for Agonists of the Relaxin Receptor RXFP1; Relaxin receptor 1 (Homo sapiens), Q9HBX9; HEK293T-RXFP1 cAMP TR-FRET, 30 min; response scale: percent of porcine relaxin response, buffer zero; Potency, µM (highest dose often 57.5 µM), inactives show at the top dose activation, hits mostly activators; 370,000 compounds, 0.3% hits; active means well fitted activation curve with a large enough effect; inconclusive means small, poorly fitted or top-dose-only effect; further: potency means the concentration at half of the fitted maximal effect; on the % scale 0 is the no-effect control and ±100 the full control effect; nearly all actives have a fitted effect of over 60% in size
# Target sequence (Q9HBX9 whole entry, looked up): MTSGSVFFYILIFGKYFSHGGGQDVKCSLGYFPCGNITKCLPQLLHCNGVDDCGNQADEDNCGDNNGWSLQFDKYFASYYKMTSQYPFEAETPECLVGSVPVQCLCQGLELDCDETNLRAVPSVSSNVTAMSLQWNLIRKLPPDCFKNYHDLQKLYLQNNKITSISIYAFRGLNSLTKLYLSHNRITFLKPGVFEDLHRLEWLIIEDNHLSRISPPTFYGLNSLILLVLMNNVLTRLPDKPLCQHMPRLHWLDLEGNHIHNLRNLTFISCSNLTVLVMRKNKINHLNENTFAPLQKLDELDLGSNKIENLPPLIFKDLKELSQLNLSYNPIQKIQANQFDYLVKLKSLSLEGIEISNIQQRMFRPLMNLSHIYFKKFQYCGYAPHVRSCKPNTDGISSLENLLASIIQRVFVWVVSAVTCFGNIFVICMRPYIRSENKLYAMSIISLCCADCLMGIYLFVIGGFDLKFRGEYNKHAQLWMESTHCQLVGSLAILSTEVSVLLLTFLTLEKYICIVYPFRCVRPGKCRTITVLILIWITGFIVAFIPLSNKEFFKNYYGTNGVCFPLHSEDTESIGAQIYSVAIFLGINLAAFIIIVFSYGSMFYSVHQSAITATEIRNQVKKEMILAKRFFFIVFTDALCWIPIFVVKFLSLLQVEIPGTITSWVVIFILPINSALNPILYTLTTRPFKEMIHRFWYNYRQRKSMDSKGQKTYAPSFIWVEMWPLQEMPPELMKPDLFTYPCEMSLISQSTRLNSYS
#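 HEK293 cells stably expressing RXFP1, treated 30 min at 37C with compounds plus PDE4 inhibitor Ro 20174; cAMP measured by HTRF TR-FRET. Normalized to buffer and 29 nM porcine relaxin; EC50 by Hill fit.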
# RXFP1 antagonist – qHTS Assay for Antagonists of the Relaxin Receptor RXFP1; Relaxin receptor 1 (Homo sapiens), Q9HBX9; HEK293-RXFP1, relaxin-stimulated cAMP HTRF, 30 min; hits give low values; activity change, negative = inhibition, % at 57.5 µM; 350,000 compounds, 0.59% hits; AID 1259400, 2018;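 active means activity change of -60% or lower, but not beyond a set lower limit; inconclusive means change between -60% and -40%, or beyond the set limit; inactive means change above -40%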; further: on the % scale 0 is the no-effect control and ±100 the full control effect
# Numbers without * were called inactive; ? = inconclusive; nt = no result given; [ ] = remark or other dose.
SMILES,gsp antagonist,gsp agonist,RXFP1 agonist,RXFP1 antagonist
Cc1noc(NS(=O)(=O)c2ccc(NC(=O)c3nn(-c4ccccc4)ccc3=O)cc2)c1C,14.0%,14.1µM*,?,12.6
CCCCS(=O)(=O)c1oc(-c2ccc(F)cc2)nc1S(=O)(=O)c1ccc(C)cc1,nt,nt,0.0%,-71.5*
[O-][n+]1ccccc1SSc1cccc[n+]1[O-],nt,nt,nt,-36.6
Clc1cccc(-n2ncc3c(NCCC4=CCCCC4)ncnc32)c1,nt,nt,-0.7%,-3.6
CCn1cc(S(=O)(=O)c2ccc(Cl)cc2)c(=O)c2cc(F)c(N3CCOCC3)cc21,nt,nt,6.7%,-7.9
CCn1nc(C)cc1-c1nnc(Sc2ncc([N+](=O)[O-])s2)n1C,10.8%,7.9%,1.5%,-72.8*
COc1ccc(C(=O)Nc2nc3n(n2)C(c2ccc(Cl)cc2)C=C(c2ccccc2)N3)cc1OC (configuration not stated),nt,nt,20µM*,-9.8
Cc1cccc(NC(=O)c2cc(S(=O)(=O)NCc3ccc4c(c3)OCO4)ccc2F)c1C,nt,nt,-1.5%,-14.1
CN(CC(=O)Nc1ccc(Br)cc1)S(=O)(=O)c1cccc2nsnc12,nt,nt,5.3%,?
CSc1cc(-c2ccc(Cl)cc2)n(Cc2ccccc2)c(=O)c1C#N,3.0%,-48.7%,22.4µM*,1.6
CC(=O)CC/C=C(\C)CC/C=C(/C)CC/C=C(\C)CCC=C(C)C,nt,nt,nt,-11.4
Cn1c(-c2ccc([N+](=O)[O-])cc2)nc2ccccc21,13.3%,2.24µM*,?,11.9
CCCCNc1c(-c2cccc(-c3ccc(OC)cc3)c2)nc2cc(C)ccn12,31.6µM*,?,nt,nt
O=C(O)c1cc(-c2ccc3c(c2)OCO3)nc2ccc(Br)cc12,25.9%,10µM*,15.8µM*,25.0
CCc1cc2c(=O)c(-c3ccc4c(c3)OCCO4)coc2cc1OS(C)(=O)=O,?,-15.9%[15.4 µM],-2.4%,-84.4*
COCC1CCN(C(=O)c2cc(COc3cccc4cnccc34)on2)CC1,-22.2%,35.6%,0.4%,4.8
CCN(CC)S(=O)(=O)c1ccc(C(=O)Nc2nnc(NC(=S)Nc3ccccc3)s2)cc1,-4.9%,-6.4%[15.4 µM],-0.5%,-84.9*
CCOC(=O)c1c(-c2ccccc2)oc2ccc(OCC)cc12,-8.8%,9.1%,1.6%,-12.6
CCCCc1nc2cc(C(=O)NCc3cn(C)nc3C)ccc2o1,35.5µM*,6.5%,2.7%,8.0
Cn1cccc1/C=N/n1c(-c2ccc(C(C)(C)C)cc2)n[nH]c1=S,-18.5%,-30.6%,4.9%,-64.3*
Cc1ccc(Cl)cc1N1CCN(C(=O)c2cnc(N3CCOCC3)c3ccccc23)CC1,nt,nt,-1.0%,-81.9*
CC(C)(C)c1ccc(C(=O)Nc2ccc(F)cc2)s1,1.6%,16.9%,31.6µM*,?
CCC1CN(C(=O)N2CCC(C(=O)NCCCc3ccccc3)CC2)c2ccccc2O1 (configuration not stated),nt,nt,2.4%,-13.4
COc1ccc(CCNC(=O)CCCn2c(=O)c3cccn3c3cccnc32)cc1OC,nt,nt,6.6%,-6.4
CCOc1ccccc1CNC(=O)CCc1c(C)nn(-c2ccc(N3CCCCC3)nn2)c1C,nt,nt,-1.7%,-3.5
SMILES,gsp antagonist,gsp agonist,RXFP1 agonist,RXFP1 antagonist
O=C(/C=C/c1ccc(Cl)c([N+](=O)[O-])c1)Nc1cccc(NC(=O)c2ccco2)c1,35.5µM*,19.6%,4.5%,-35.4
CCC(C(=O)Nc1cc(C)ccc1C)n1c(=O)c(C(F)(F)F)nc2ccccc21 (configuration not stated),nt,nt,0.4%,nt
O=C1CSc2ccc(C(=O)Nc3cccc(S(=O)(=O)Nc4ccc(Br)cc4)c3)cc2N1,39.8µM*,-14.8%,1.8%,-13.2
CCC(Sc1nc2cc3c(cc2c(=O)n1CCCCCC(=O)NCc1ccc2c(c1)OCO2)OCO3)C(=O)NCCCOC (configuration not stated),nt,nt,0.4%,-112.8*
CC(C)C(Cl)=NOC(=O)Nc1ccc(S(N)(=O)=O)cc1,10.9%,11.8%,nt,-73.3*
Cc1nnc2c(N3CCN(c4ccccc4F)CC3)nc3ccc(C(=O)c4ccccc4)cc3n12,nt,nt,-1.0%,-8.2
COc1ccc(C(=O)Nc2nnc(S(=O)(=O)N(C)c3ccc(Cl)cc3)s2)cc1OC,nt,nt,2.6%,-2.2
CCOC(=O)c1c(/N=C/N(C)C)sc(C)c1C,5.3%,-26.1%,6.4%,-2.3
CCOc1ccc(NC(=O)N(Cc2ccc(CC)cc2)Cc2cn[nH]c2-c2ccc(OC)cc2)cc1,nt,nt,2.5%,?
COc1ccc(NC(=O)CN(c2ccc(C)cc2)S(=O)(=O)c2cccs2)cc1,nt,nt,1.9%,nt
COc1cccc(N2CCN(c3ncnc4c3cnn4-c3ccc(C)cc3C)CC2)c1,7.94µM*,2.2%,2.3%,nt
CCOc1ccc(C(=O)Nc2cccc(NC(=O)c3ccc(C(C)(C)C)cc3)c2)cc1Br,nt,nt,0.2%,1.3
COc1cc(NC(=O)CCS(=O)(=O)c2ccc3c(c2)CC(=O)N3C)cc(OC)c1OC,nt,nt,1.2%,nt
CN(Cc1ccccc1)C(=O)CN1CCN(C(c2ccccc2)c2ccccc2)CC1,-21.6%,-10.4%[15.4 µM],3.1%,-81.4*
CC(C)OC(=O)C(C(=O)C(F)(F)F)c1cc(NS(=O)(=O)c2ccc3ccccc3c2)c2ccccc2c1O (configuration not stated),-10.8%,-26.2%,0.9%,-85.5*
Cc1ccc(/C=N/n2c(-c3cccnc3)n[nH]c2=S)s1,7.94µM*,-19.6%,0.4%,9.7
O=C(c1ccccc1F)N1c2nc(-c3ccco3)nn2C2(CCCCC2)[C@@H]2CCCC[C@@H]21,nt,nt,-1.0%,-65.5*
COC(=O)c1cc2c(=O)c3ccccc3oc2nc1/C=C/N(C)C,35.5µM*,-7.2%[15.4 µM],4.4%,-18.3
CCc1nc2cccnc2n1-c1ccc(CC(=O)Nc2cccc(C)c2C)cc1,nt,nt,-0.8%,6.5
O=C(Cn1cc(S(=O)(=O)Cc2ccc(F)cc2)c2ccccc21)NCc1ccccc1Cl,nt,nt,2.1%,-19.3
CC1=NN(c2ccccc2)C(=O)/C1=C/c1cccc(C)c1,-15.2%,-6.1%[15.4 µM],-0.3%,-27.5
CC(=O)N[C@@H](CCC(N)=O)C(=O)O,nt,nt,nt,-8.7
COc1ccc(NC(=O)N(Cc2cc3cc(C)ccc3[nH]c2=O)CC2CCCO2)cc1 (configuration not stated),-6.8%,-102.4%,6.9%,7.7
CCCOc1ccc(C(=O)Nc2cc(-c3nc4ccccc4[nH]3)ccc2C)cc1,nt,nt,0.0%,4.6
CC(C)Oc1ccc(Br)cc1/C=N\NC(N)=S,3.7%,?,-0.4%,-64.7*
CCOC(=O)c1c(C)n(-c2ccccc2)c2ccc(OC(=O)c3ccccc3NC(=O)C(C)C)cc12,nt,nt,-0.6%,-32.2
O=C(CN1CCCCCC1)Nc1ccc(Oc2ccccc2)cc1,2.4%,14.5%,-0.4%,-64.0*
Cn1c2cc(B(O)O)sc2c2cnn(Cc3ccc(F)cc3F)c(=O)c21,nt,nt,3.2%,nt
O=C(c1ccccc1)C(CCC(CN1CCOCC1)C(=O)c1ccccc1)CN1CCOCC1 (configuration not stated),11.9%[15.4 µM],13.4%,1.3%,-67.9*
